# According to PubChem BioAssay AID1851 (National Center for Advancing Translational Sciences (NCATS), 2009):
# Where “and” joins values, the source holds several entries; their conditions need not be identical. Identical values can stand only once. Among all 16,000 compounds or so, about 2,600 (16%) were called active. Roughly 20% stayed inconclusive and do not appear here. The call rests on the fitted dose curve; in most records, active means well fitted curve in the direction sought with a large enough effect; inconclusive means small, poorly fitted or top-dose-only effect, or effect the other way; inactive means no such curve, though single readings can be large or run the other way. A selection follows. Some structures have more than one record in an assay (separate samples or runs), and their calls can disagree.
# Target: Cytochrome P450 2D6 (Homo sapiens) (UniProt P10635)
# Assay: Cytochrome panel assay with activity outcomes
# Conditions: recombinant CYP, pro-luciferin dealkylation, luminescence, p450-cyp2d6; series mostly up to 57.1 µM; activity, negative = inhibition: at the top concentration
# On the % scale 0 is the no-effect control and ±100 the full control effect.
# Chain of Cytochrome P450 2D6 (Homo sapiens) (P10635 whole entry, looked up): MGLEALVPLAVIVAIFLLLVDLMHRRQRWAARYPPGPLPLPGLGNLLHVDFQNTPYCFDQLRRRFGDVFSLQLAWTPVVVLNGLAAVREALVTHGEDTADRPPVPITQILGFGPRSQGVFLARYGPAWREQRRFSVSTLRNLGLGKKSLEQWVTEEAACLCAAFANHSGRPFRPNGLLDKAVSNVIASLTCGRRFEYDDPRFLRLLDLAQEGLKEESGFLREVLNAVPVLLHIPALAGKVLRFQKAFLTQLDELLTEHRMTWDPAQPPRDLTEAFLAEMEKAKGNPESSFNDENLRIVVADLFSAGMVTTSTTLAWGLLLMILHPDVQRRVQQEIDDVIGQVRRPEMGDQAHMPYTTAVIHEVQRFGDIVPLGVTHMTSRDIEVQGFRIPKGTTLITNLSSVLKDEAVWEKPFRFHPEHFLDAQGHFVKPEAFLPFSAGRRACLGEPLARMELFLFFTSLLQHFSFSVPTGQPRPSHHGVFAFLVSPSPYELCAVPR
Structure (SMILES),"activity, negative = inhibition",AC50
Cc1c(-c2ccc(F)cc2)nc(N)c(C#N)c1-c1cccs1,-11% (inactive),
CC(C)[C@H]1C(=O)C(C(N)=O)=C(O)[C@]2(O)C(=O)C3=C(O)c4c(O)ccc(N(C)C)c4C[C@H]3C[C@@H]12,-0.683% (inactive),
O=C(Cc1ccccc1)NC(=S)Nc1cc(C(F)(F)F)ccc1Cl,0.576% (inactive),
CCOC(=O)CCCc1c[nH]c2ccccc12,,17.8 µM (active)
CC(C)(C)c1ccc(-c2nnc(SCc3ccc(Cl)cc3)n2-c2cccc(C(F)(F)F)c2)cc1,7.38% [at 11.4 µM] (inactive),
COc1cc(OC)cc(C(=O)Nc2ccccc2C(=O)N2CCCC2)c1,-4.71% (inactive),
CCOC(=O)c1c(C)c(C(=O)N2CCN(C(=O)c3ccco3)CC2)c(C)n1C,16.8% (inactive),
CN1CCN(c2ncncc2-c2ccc(C(=O)N(C)C)cc2)CC1,,0.251 µM (active)
CCN(CC)C(=O)C(=O)N/N=C/c1cccc(Br)c1,16.9% (inactive),
CC1CSc2nc3sc4c(c3c(=O)n21)CCCC4 (stereo not drawn),-12.8% (inactive),
C[C@H](NC(=O)/C(C#N)=C/c1ccc(O)c(O)c1)c1ccccc1,-20.2% (inactive),
COc1ccccc1CNc1ncnc2ccc(-c3ccc4c(c3)OCO4)cc12,,0.794 µM (active)
Cc1c(NC(=O)C23CC4CC(CC(C)(C4)C2)C3)c(=O)n(-c2ccccc2)n1C,10.1% (inactive),
COc1ccc(C(=O)NNC(=O)Cc2ccc(-c3ccccc3)cc2)cc1OC,-6.09% (inactive),
COc1cccc(Cn2c(=O)c(-c3cccc(C#N)c3)nc3cnc(N4CCN(C)CC4)nc32)c1,-0.672% (inactive),
Cc1ccccc1N1CCN(C(=O)c2ccccc2NC(=O)/C=C\C(=O)O)CC1,2.71% (inactive),
Cc1cc(-c2cccc([N+](=O)[O-])c2)nc2ccc3ccccc3c12,1.13% (inactive),
C[n+]1ccc(/C=C/c2ccc(Br)cc2)cc1,-25.3% (inactive),
COc1cccc([C@H]2Oc3ccc(OC)cc3/C(=N\O[C@@H](C)c3cn([C@H](CO)Cc4ccccc4)nn3)[C@@H]2O)c1,-6.89% [at 11.4 µM] (inactive),
Cc1sc2nc(C3CC3)nc(SCC(=O)N3CC(=O)Nc4ccccc43)c2c1C,-27.5% (inactive),
CCS(=O)(=O)c1ccc2c(c1)N(S(C)(=O)=O)CC(C(=O)NCCOC)O2 (stereo not drawn),-11.3% (inactive),

Structure (SMILES),"activity, negative = inhibition",AC50
COC(=O)c1ccc(C(=O)OC)c(NC(=S)N2CCN(c3ccccc3)CC2)c1,-16.5% (inactive),
O=C(NCc1ccccc1Cl)c1cnccn1,-16.1% (inactive),
Cc1cccc(C(=O)N/N=C/c2ccc(OCC(=O)N3CCCCC3)cc2)c1,-11.8% (inactive),
CCOc1cc(/C=N/O)cc(Cl)c1OC,-0.0031% (inactive),
O=C(Cc1ccc(Cl)cc1)NNC(=O)Nc1cccc2ccccc12,0.421% (inactive),
O=C(c1coc(=O)c2ccccc12)N1CCN(Cc2ccccc2)CC1,-9.79% (inactive),
CCOC(=O)c1ccc(NC(=O)COc2ccccc2OC)cc1,-1.48% (inactive),
COc1ccc2c(c1OC)C(=O)N(C(C)C(=O)O)C2=O (stereo not drawn),25.2% (inactive),
COc1cccc(/C=N/NC(=O)CO/N=C(\C)c2cccs2)c1OC,-10.8% (inactive),
COC(=O)c1ccc(Cl)c(NC(=O)c2ccc(-c3ccccc3)cc2)c1,-7.02% (inactive),
Cc1cccc(CNc2nc(-c3ccoc3)nc3ccccc23)c1,,10 µM (active)
CCOC(=O)C1(S(=O)(=O)c2ccc(Cl)cc2)CCN(Cc2ccc(Cl)cc2)CC1,,3.55 µM (active)
COc1ccccc1CN1CCC2(CC1)CCN(C(C)=O)CC2,,5.01 µM (active)
c1ccc(CNc2ncncc2-c2ccc3c(c2)OCO3)cc1,,12.6 µM (active)
O=C(Cc1ccc(Cl)cc1)Nc1cccc(-c2nnc(-c3ccco3)o2)c1,-9.85% (inactive),
COC(=O)c1cc2c(ccn2-c2ccc(F)cc2)n1C(C)C,-24.7% (inactive),
COc1n[nH]c2nncnc12,4.07% (inactive),
O=C(O)[C@@H](O)c1ccc(F)cc1,4.43% [at 11.4 µM] (inactive),
c1cncc(CNc2ncn[nH]2)c1,5.73% [at 11.4 µM] (inactive),
CC(=O)Nc1ccc(OC[C@@H](O)CNC(C)C)cc1,,inactive and 3.16 µM (active)
O=C(CCNC(=O)c1ccccc1)OCN1C(=O)c2ccccc2C1=O,4.05% (inactive),

Structure (SMILES),"activity, negative = inhibition",AC50
CCOC(=O)c1c(NC(=O)c2c(Br)cnn2C)c(C#N)nn1-c1ccccc1,4.17% (inactive),
CC(=O)Nc1ccc2c(c1)/C(=C/c1ccc([N+](C)(C)C)cc1)c1ccccc1-2,-4.76% [at 11.4 µM] (inactive),
O=C1C=C(NCC2CCCO2)C2(CCCCC2)O1 (stereo not drawn),,inactive
O=C(CSc1ccc(Cl)cc1)Nc1cccc(NC(=O)c2ccco2)c1,,6.31 µM (active)
COCCn1c(=S)[nH]c2cc(C(=O)NC(C)C)ccc2c1=O,18.7% (inactive),
CCCCN(CC)S(=O)(=O)N1CCC(C(=O)NCCCN2CCOCC2)CC1,-4.19% (inactive),
COc1ccc(NC(=O)N2CC3(CCN(C(=O)c4c(C)noc4C)CC3)C2)cc1,-3.71% (inactive),
COC(=O)CSC(C(=O)Nc1ccc(C)c(C)c1)c1ccccc1 (stereo not drawn),-15.4% (inactive),
Cn1cccc1C(=O)N1CCC[C@@]2(CCN(c3ccccc3)C2)C1,-18.6% (inactive),
CCOC(=O)N/N=C(/C)c1ccc([N+](=O)[O-])o1,8.4% (inactive),
Cc1nc2cnc(N3CCN(C)CC3)nc2n(CCc2ccccc2)c1=O,,2.51 µM (active)
CCCCN(C(=O)Nc1ccc(OCC)cc1)C1CCN(C(C)=O)CC1,17.3% (inactive),
Cc1ccc(-c2cc(C(=O)NN=C3CCCC3)c3ccccc3n2)cc1,-21.4% (inactive),
NCCOB(c1ccccc1)c1ccccc1,0.853% (inactive),
O=C(O)C1CCN(c2ncccn2)CC1,14.6% (inactive),
O=c1c(-c2ccccc2)nc2cnc(N3CCOCC3)nc2n1C[C@H]1CCCO1,-6.63% (inactive),
C[C@](N)(Cc1ccc(O)c(O)c1)C(=O)O,-0.0132% (inactive),
COc1ccccc1-c1nccc(NCc2cccc(C)c2)n1,,1.58 µM (active)
O=C(NNC(=O)c1ccccc1O)c1ccc(Cl)cc1,,2.82 µM (active)
CN(CCO)c1nc(N)c2c(N)nc3c(c2c1C#N)CC(=O)N3C1CCCC1,11.2% (inactive),
N#Cc1c(NC(=O)CCN2C(=O)c3ccccc3C2=O)oc(-c2ccccc2)c1-c1ccccc1,-12.5% (inactive),
